Bioassay records deposited in PubChem BioAssay by National Center for Advancing Translational Sciences (NCATS).
Shown is part of a subset that was picked to be rich in hits.
HT1080 IDH1KD tx – qHTS for induction of synthetic lethality in tumor cells producing 2HG: qHTS for the HT-1080-IDH1KD cell line; HT-1080 IDH1 knockdown viability, ATP luminescence, 48 h; Potency, µM (highest dose often 46.1 µM), for inactives: top-dose activity, negative = toxicity, usual class: cytotoxic; 360,000 tested, 2% active; AID 686971, 2013;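 note: potency is the fitted concentration of half-maximal effect; 0% = DMSO wells and -100% = cell-free medium wells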
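Cytotoxicity counter-line: IDH1KD HT-1080, 48 h, CellTiter-Glo. Curves classed by r2, magnitude and activity.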
IL-1B inflam inh – qHTS for Inhibitors of Inflammasome Signaling: IL-1-beta AlphaLISA Primary Screen; THP-1 LPS/ATP IL-1B secretion, AlphaLISA, 16 h; hits give low values; activity change, % at 57.5 µM; 360,000 tested, 4.7% active; AID 743279, 2014; in the data active = activity change below about -50%; inconclusive = mostly about -30% to -49%
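Secreted IL-1B measured by AlphaLISA bead assay after 16 h compound exposure of THP-1 cells; compounds (final up to 57.5 uM) added 1 h before LPS (250 ng/mL) and ATP (1.25 mM) stimulation; lower signal means less secretion.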
HT1080-NT tox – qHTS for induction of synthetic lethality in tumor cells producing 2HG: qHTS for the HT-1080-NT fibrosarcoma cell line | HT-1080-NT fibrosarcoma viability, CellTiter-Glo ATP luminescence, 48 h | Potency, µM (doses to about 46.1 µM), without a hit: at the top dose activity, negative = less viability, most hits filed as cytotoxic | 360,000 tested, 1.6% active;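 note: NT is the 2HG producing partner of a matched IDH1 knockdown line; potency is the fitted concentration of half-maximal effect; 0% = DMSO-treated cells and -100% = media-only wells without cells; nearly all actives have a fitted effect of over 55% in size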
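Fibrosarcoma NT cells, 750 per well in 5% FBS RPMI, were exposed to compound for 48 hours. Viability: CellTiter-Glo luminescence.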
DT40 TDP1 no CPT – qHTS for Inhibitors of human tyrosyl-DNA phosphodiesterase 1 (TDP1): qHTS in cells in absence of CPT | DT40 Tdp1-/- hTDP1 cells, no CPT, ATP luminescence, 48 h | Potency, µM (highest dose often 46.2 µM), for the others: at the top dose activity change, negative = growth inhibition, actives largely listed as inhibitors | 420,000 tested, 15% active; note: potency is the fitted concentration of half-maximal effect; nearly all actives have a fitted effect of over 55% in size
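DT40 Tdp1-/-;hTDP1 cells, no CPT (DMSO vehicle only), 400 cells/well; compounds pin-transferred; ≥48 hr, 37 °C; CellTiter-Glo 30 min RT dark, luminescence read.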
DT40 TDP1 CPT – qHTS for Inhibitors of human tyrosyl-DNA phosphodiesterase 1 (TDP1): qHTS in cells in presence of CPT. chicken DT40 Tdp1-/-;hTDP1 cells + 20 nM CPT, ATP luminescence, 48 h. Potency, µM (titrated, usually from 46.2 µM), inactives show top-dose activity change, negative = growth inhibition, most hits filed as inhibitors. 420,000 tested, 12% active; note: potency is the fitted concentration of half-maximal effect; nearly all actives have a fitted effect of over 55% in size
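Cell growth measured by CellTiter-Glo luminescence after a minimum 48 h, 37 C compound exposure with 20 nM CPT in Tdp1-knockout DT40 cells stably expressing hTDP1, seeded 400/well; qHTS titration format.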
ALOX12 inh – Primary qHTS assay for inhibitors of human arachidonate 12S-lipoxygenase (ALOX12): Round 2 | purified 12hLO, xylenol orange hydroperoxide absorbance | Potency, µM (series often up to 108 µM), for inactives: at the highest dose activity change, negative = inhibition, most hits filed as inhibitors | 580,000 tested, 1.1% active | AID 1671190, 2021; note: potency is the fitted concentration of half-maximal effect
Target sequence (P18054 whole entry, looked up): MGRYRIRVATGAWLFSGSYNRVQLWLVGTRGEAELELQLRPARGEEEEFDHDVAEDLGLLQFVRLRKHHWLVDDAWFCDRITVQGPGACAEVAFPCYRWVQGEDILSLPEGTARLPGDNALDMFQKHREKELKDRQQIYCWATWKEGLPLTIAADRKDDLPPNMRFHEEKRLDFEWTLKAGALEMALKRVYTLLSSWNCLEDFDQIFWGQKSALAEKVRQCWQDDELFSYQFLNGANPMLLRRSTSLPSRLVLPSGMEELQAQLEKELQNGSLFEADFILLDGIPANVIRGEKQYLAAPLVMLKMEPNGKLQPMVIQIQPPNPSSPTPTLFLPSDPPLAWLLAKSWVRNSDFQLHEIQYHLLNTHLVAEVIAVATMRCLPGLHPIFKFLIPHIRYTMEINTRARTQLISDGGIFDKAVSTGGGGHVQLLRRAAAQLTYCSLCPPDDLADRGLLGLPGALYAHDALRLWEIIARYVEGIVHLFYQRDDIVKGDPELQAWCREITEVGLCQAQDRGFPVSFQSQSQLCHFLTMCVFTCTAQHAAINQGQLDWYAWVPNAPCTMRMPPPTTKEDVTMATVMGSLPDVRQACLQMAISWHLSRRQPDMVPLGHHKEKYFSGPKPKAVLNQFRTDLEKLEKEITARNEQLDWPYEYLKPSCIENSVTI
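Hydroperoxide product was detected by ferrous iron/xylenol orange as the 573 to 405 nm absorbance ratio. Arachidonic acid at 40 uM (final) was turned over for 30 min at room temperature by 150 nM human 12hLO, pH 7.0 Hepes buffer, after 15 min compound preincubation.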
Active calls of the source: *; u = inconclusive; x = not tested or not shown; [ ] = another dose, or the depositor's remark. Unless noted, calls come from the whole dose curve; as a rule, active = well fitted curve in the direction sought with a large enough effect; inconclusive = small, poorly fitted or top-dose-only effect, or another doubt; inactive = no such curve, though single readings can be large; an effect the other way counts as inactive or inconclusive. Unless noted, % is set by controls: 0 for no effect and ±100 for the full control effect.

SMILES | HT1080 IDH1KD tx | IL-1B inflam inh | HT1080-NT tox | DT40 TDP1 no CPT | DT40 TDP1 CPT | ALOX12 inh
Cc1cc(N(CCO)CCO)ccc1N=Nc1cc(F)ccc1F | u | -74.6* | u | u | u | -8.0%
CCN(CC)S(=O)(=O)c1cccc(-c2nnc(SCCOc3ccccc3)o2)c1 | -8.5% | -13.2 | u | 20.6µM* | 16.4µM* | 0.0%
Cc1ccccc1N1Cc2c(NCc3ccc4c(c3)OCO4)ncnc2N(C)CC1=O | x | x | x | x | x | -15.3%
COc1ccc(C(C(=O)NC2CCCC2)N(C(=O)c2snc(-c3ccc(F)cc3)c2N)c2ccc(OC)cc2)cc1 (stereo not given) | 3.4% | -2.5 | -17.0% | 3.66µM* | 8.2µM* | -24.9%
COc1ccc(C2c3c(ncn(CCCN4CCOCC4)c3=N)Oc3ccc4ccccc4c32)cc1OC (stereo not given) | -28.5% | 0.0 | 0.2% | 13µM* | 23.1µM* | -0.5%
Cc1ccc([N+](=O)[O-])cc1-c1ccc(/C=C(\C#N)c2[nH]nc(N)c2C#N)o1 | 16.4µM* | u | u | 13µM* | u | -8.2%
COc1ccccc1N1CCN(C(=O)c2oc3ccc(Br)cc3c2C)CC1 | u | 23.0 | u | 7.31µM* | 2.91µM* | -14.5%
COc1ccc(CCC(=O)NCCC2CCN(C(=O)Nc3cc(F)ccc3F)CC2)cc1 | x | x | x | x | x | 16.2%
COc1ccc(CCN2C(=O)N(c3ccccc3)C(=O)C2CC(=O)Nc2ccccc2)cc1 (stereo not given) | x | x | x | 25.9µM* | u | 1.9%
NC(=O)NNc1ncc(C(F)(F)F)cc1Cl | 9.7% | -7.6 | 6.0% | 6.9% | 2.3% | -2.9%
CCOc1cc(/C=N/NC(=O)Cc2ccc(C(F)(F)F)cc2[N+](=O)[O-])ccc1O | -18.0% | 11.1 | -19.5% | -10.9% | -14.1% | 6.0%
Nc1ccc(C(=O)N2CCCC2)cc1 | 12.5% | 23.8 | 8.4% | -4.9% | -0.4% | 0.0%
COC(=O)[C@@]12C[C@@H](CC(=O)N3CCCC3)C(=O)N(Cc3ccc4c(c3)OCO4)C1=CCC(C)(C)C2 | 2.9% | -23.7 | 5.1% | u | u | -2.7%
Cc1ccc(SCCCCN2CCNCC2)cc1 | -17.2% | -0.8 | -20.2% | u | 20.6µM* | u
O=C(Nc1cccc(S(=O)(=O)NC2=NCCCCC2)c1)c1cc(-c2ccco2)nc2ccccc12 | -29.9% | 4.7 | u | 9.2µM* | u | u
COc1cc2c(cc1OC)CN(C(=O)CCOc1ccccc1)CC2 | -20.2% | 21.8 | -15.0% | 18.4µM* | u | 14.1%
CCc1nn(CCCC(=O)N(C)Cc2ccccc2)c(=O)c2cc3occc3n12 | 8.9% | 4.8 | 8.9% | u | 16.4µM* | 0.0%
COc1ccc(CCNC(=O)CSc2nnc(-c3ccccc3)o2)cc1OC | 2.3% | -12.1 | -7.0% | -1.2% | -17.0% | -15.4%
COc1ccc(NC(=O)c2c(NC(=O)CNCc3ccco3)sc3c2CCC3)c(OC)c1 | -0.5% | -0.5 | -0.6% | 20.6µM* | u | 61.1%
Cc1ccc(C(=O)NCc2ccncc2)cc1S(=O)(=O)N1CCCCC1 | 2.6% | 0.4 | -0.1% | -18.3% | u | 0.0%
COc1ccc(Cl)cc1C(=O)Nn1c(-c2cccs2)nc2ccccc2c1=O | -18.8% | u | -7.2% | u | 10.3µM* | -1.4%
COc1cc(C)nc(N(Cc2ccccc2)S(=O)(=O)c2ccc(C)cc2)n1 | -18.7% | u | -13.1% | 18.4µM* | u | -6.8%
COc1ccc(CCNC(=O)CSc2nnc(Cc3cccn3C)n2C)cc1OC | 17.5% | 1.6 | 15.1% | -8.5% | -14.8% | -12.7%
CCOc1ccc(NS(=O)(=O)c2cc(NC(=O)Cc3c(F)cccc3Cl)ccc2OC)cc1 | x | x | x | x | x | -9.0%
COc1cc2nc(-c3cc4c(c(OC)c3)OCCNC4)cc(C)c2cc1OC | x | x | x | x | x | 1.3%
SMILES | HT1080 IDH1KD tx | IL-1B inflam inh | HT1080-NT tox | DT40 TDP1 no CPT | DT40 TDP1 CPT | ALOX12 inh
O=C(O)/C(=C\c1ccc(-c2ccccc2[N+](=O)[O-])o1)c1ccccc1 | -1.3% | 18.7 | -2.7% | -8.8% | -14.7% | u
CN1C(=O)C(C)(C)c2cc(S(=O)(=O)NCC3CCC(C(=O)NCc4ccccc4)CC3)ccc21 (stereo not given) | -8.0% | -11.5 | -3.2% | 16.4µM* | u | 7.3%
CCOC(=O)c1c(-c2ccco2)csc1NC(=O)COC(=O)c1cnc(C)cn1 | -0.5% | -1.0 | 6.3% | -8.6% | -6.2% | u
CCOc1ccc(CCN2C(=O)C(=O)N([C@@H](Cc3ccc(O)cc3)CN3CCC[C@H]3CN3C(=O)C(=O)NC[C@@H]3Cc3ccc(O)cc3)C[C@@H]2Cc2ccccc2)cc1 | -4.0% | 0.0 | -5.4% | u | u | -8.0%
COc1cc2c(cc1OC)CN(C(=O)CCCOc1ccc(Cl)cc1Cl)CC2 | u | u | u | 18.4µM* | 16.4µM* | -10.9%
COc1ccc(Br)c(C(=O)Nc2nc3ccccc3[nH]2)c1 | 5.6% | 2.1 | 8.2% | 5.17µM* | -24.6% | -7.7%
COc1ccccc1C1c2c(-c3ccc(C)cc3)n[nH]c(=O)c2Nc2nnnn21 (stereo not given) | x | x | x | x | x | -4.0%
COCCNCCCCSc1ccc(Cl)cc1 | -12.8% | -6.0 | -20.8% | 18.4µM* | 14.6µM* | u
Cn1c(NC(=O)c2ccco2)c(-c2cccc(Cl)c2)c(=O)c2ccccc21 | x | x | x | x | x | 2.9%
N#Cc1ccc(NC(=O)COC(=O)C2Cc3ccccc3CN2C(=O)c2ccccc2)cc1 (stereo not given) | 0.5% | -7.8 | -16.1% | 16.4µM* | 9.2µM* | -6.7%
CCN(CC)S(=O)(=O)c1ccc2c(c1)c(=O)c(C(=O)NCCCN(C)c1ccccc1)cn2C | -12.6% | -6.3 | -4.4% | u | -26.5% | -26.1%
COc1ccc2cc(C3=CCCCC3)ncc2c1 | 1.4% | 25.7 | 3.0% | u | u | u
CC1(C)CC(=O)c2cc(OCC(=O)NCCCN3CCN(c4ccc(F)cc4)CC3)ccc2O1 | u | u | u | u | 11.2µM* | -4.5%
CC1(C)CC(=O)C2=C(C1)OC(N)=C(C#N)C2c1cccc(O)c1 (stereo not given) | x | x | x | x | x | -9.7%
CCc1nc2c(c(-c3ccc(Cl)cc3)n1)CN(C(=O)c1ccc(C)cc1)CC2 | x | x | x | x | x | -25.4%
CCCCn1c(SCc2ccc(C(=O)OC)o2)nc2cc(S(N)(=O)=O)ccc21 | -4.1%[9.24 µM] | -78.1* | u | 9.2µM* | 3.26µM* | -28.9%
